From PubChem BioAssay (EPA / NIEHS) come the findings set out here.

The target of test [1] is guinea pig Sigma Receptor, Non-selective Binding, SIGMAR1 (gene 100135589) (UniProt Q60492). Put plainly: NVS_OR_gSIGMA_NonSelective: NovaScreen (NVS) Nuclear Receptor Binding Assay for guinea pig Sigma Receptor, Non-selective Binding (AID 2283367). A digest of the protocol:
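gp brain membr., radioligand displacement, 1 h, filtration + scint. counting; DMSO = baseline; 25 uM x2 primary, conc.-response confirm.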

Test [2] relates to guinea pig Dopamine Transporter (DAT), gene 100714898. As to the kind of experiment: NVS_TR_gDAT: NovaScreen (NVS) Transporter Assay for guinea pig Dopamine Transporter (DAT) (AID 2283369).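 Also: active compounds lower bound radioligand signal relative to DMSO.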 In short, it runs like this:
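Scintillation counts of filter-retained radioligand report binding to guinea pig striatal membranes after 2 h. Activity scored as signal loss relative to DMSO, first at 25 uM in duplicate, then in concentration series to 50 uM.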

For test [3], the target named is human Dopamine Transporter (DAT), SLC6A3 (gene 6531) (UniProt Q01959). As to the kind of experiment: NVS_TR_hDAT: NovaScreen (NVS) Transporter Assay for human Dopamine Transporter (DAT) (AID 2283374).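 Also: activity means loss of bound radioligand signal relative to DMSO.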 In short, it runs like this: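 Test chemicals were first screened in duplicate at 25 uM, with actives retested as concentration series. Displacement of a specific radioligand from cell-free human dopamine transporter was measured after 1 h by filtration and scintillation counting.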
Chain of human Dopamine Transporter (DAT), SLC6A3 (gene 6531) (Q01959 whole entry, looked up): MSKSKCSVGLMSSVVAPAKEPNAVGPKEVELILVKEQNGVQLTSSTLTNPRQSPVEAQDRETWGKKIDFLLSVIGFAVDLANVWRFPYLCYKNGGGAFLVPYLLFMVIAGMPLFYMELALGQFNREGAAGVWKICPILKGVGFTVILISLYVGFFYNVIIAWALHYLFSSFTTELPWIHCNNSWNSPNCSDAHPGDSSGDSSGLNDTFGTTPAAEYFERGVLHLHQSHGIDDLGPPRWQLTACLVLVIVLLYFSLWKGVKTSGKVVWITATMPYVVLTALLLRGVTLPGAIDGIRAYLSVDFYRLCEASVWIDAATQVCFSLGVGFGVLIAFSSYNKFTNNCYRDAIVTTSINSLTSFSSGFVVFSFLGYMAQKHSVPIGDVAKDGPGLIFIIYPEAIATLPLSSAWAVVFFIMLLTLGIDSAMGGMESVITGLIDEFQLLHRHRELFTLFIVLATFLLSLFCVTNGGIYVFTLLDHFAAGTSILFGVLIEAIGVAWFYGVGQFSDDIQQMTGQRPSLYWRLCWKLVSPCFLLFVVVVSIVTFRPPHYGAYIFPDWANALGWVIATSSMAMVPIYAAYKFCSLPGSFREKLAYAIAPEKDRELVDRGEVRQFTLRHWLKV

Test [4] deals with human Norepinephrine Transporter (NET), SLC6A2 (gene 6530) (UniProt P23975). As to the kind of experiment: NVS_TR_hNET: NovaScreen (NVS) Transporter Assay for human Norepinephrine Transporter (NET) (AID 2283377).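 Also: cell-free membrane protein extracted from CHO cells expressing human NET.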 In short, it runs like this: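 Scintillation counts of filter-retained radioligand served as the readout, taken 1 h post-dosing in a cell-free CHO-derived system. Test chemicals ran first at 25 uM in duplicate; confirmed hits were retested across concentrations.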
Chain of human Norepinephrine Transporter (NET), SLC6A2 (gene 6530) (P23975 whole entry, looked up): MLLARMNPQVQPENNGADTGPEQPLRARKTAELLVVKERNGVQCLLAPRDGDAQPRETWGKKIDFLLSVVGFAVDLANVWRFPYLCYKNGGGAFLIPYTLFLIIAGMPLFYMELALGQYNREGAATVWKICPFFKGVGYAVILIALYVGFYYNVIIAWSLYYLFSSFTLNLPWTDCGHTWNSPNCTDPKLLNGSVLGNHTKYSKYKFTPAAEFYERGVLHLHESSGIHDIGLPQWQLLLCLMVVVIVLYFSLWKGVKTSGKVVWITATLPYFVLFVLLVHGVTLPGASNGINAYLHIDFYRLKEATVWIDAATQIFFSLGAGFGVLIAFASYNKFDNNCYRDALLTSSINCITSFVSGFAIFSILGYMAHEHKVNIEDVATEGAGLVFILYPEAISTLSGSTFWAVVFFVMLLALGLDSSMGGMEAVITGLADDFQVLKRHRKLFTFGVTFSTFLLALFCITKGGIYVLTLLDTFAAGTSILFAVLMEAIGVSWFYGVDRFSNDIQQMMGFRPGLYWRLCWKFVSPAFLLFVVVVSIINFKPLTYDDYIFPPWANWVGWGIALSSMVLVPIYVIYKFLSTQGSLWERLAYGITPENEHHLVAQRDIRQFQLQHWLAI

Test [5] has as its target Nuclear receptor subfamily 1 group I member 2 (Homo sapiens) (UniProt O75469). As to the kind of experiment: NVS_NR_hPXR: NovaScreen (NVS) Nuclear Receptor Binding Assay for human Pregnane X Receptor (PXR) (AID 2283365).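 Also: a drop in FRET signal versus DMSO baseline means the compound binds.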 A digest of the protocol:
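Human PXR protein, cell-free; compound added, incubated 2 h, TR-FRET read. Signal decrease vs DMSO = binding. Screened 25 uM duplicate, actives re-run as dilution series.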

For test [6], the target named is Retinoic acid receptor RXR-alpha (Homo sapiens) (UniProt P19793). As to the kind of experiment: OT_NURR1_NURR1RXRa_0480: Odyssey Thera (OT) 8-hour HEK293T Protein Complementation Assay for Nurr1/retinoid X receptor (RXR) (AID 2283385). In short, it runs like this: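 Compounds are applied to HEK293T cells carrying Nurr1 and RXRα linked to reporter fragments. After 8 h, fluorescence intensity reports heterodimer formation, with DMSO as baseline.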
Chain of Retinoic acid receptor RXR-alpha (Homo sapiens) (P19793 whole entry, looked up, the tested form may be a part): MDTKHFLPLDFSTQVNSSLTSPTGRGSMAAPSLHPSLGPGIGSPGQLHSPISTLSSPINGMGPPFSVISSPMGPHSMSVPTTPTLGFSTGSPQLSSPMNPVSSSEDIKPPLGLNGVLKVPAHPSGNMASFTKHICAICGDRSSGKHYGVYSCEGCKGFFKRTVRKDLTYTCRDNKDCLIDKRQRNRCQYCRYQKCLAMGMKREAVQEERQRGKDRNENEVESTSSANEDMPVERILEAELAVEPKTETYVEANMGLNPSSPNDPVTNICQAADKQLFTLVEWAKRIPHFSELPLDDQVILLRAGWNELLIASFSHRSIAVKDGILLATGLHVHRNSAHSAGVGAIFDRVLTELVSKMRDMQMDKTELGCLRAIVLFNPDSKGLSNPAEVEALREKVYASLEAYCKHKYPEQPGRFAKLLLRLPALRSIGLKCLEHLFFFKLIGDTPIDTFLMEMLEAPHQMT

The target is the same in test [7]. As to the kind of experiment: OT_NURR1_NURR1RXRa_1440: Odyssey Thera (OT) 24-hour HEK293T Protein Complementation Assay for Nurr1/retinoid X receptor (RXR) (AID 2283386). In short, it runs like this:
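Measured as fluorescence from a reconstituted split reporter, this 24 h HEK293T complementation assay scores compound-induced gain of Nurr1/RXRα association relative to DMSO.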

The target of test [8] is Peroxisome proliferator-activated receptor gamma (Homo sapiens) (UniProt P37231). As to the kind of experiment: OT_PPARg_PPARgSRC1_0480: Odyssey Thera (OT) 8-hour Protein-Complementation Assay for Peroxisome Proliferator-activated Receptor Gamma / SRC-1 Co-activator (AID 2283387).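 Also: nuclear to cytoplasmic split Venus YFP fluorescence ratio reporting PPARg SRC-1 interaction.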 A digest of the protocol:
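Protein-fragment complementation of split Venus YFP reports PPARg/SRC-1 interaction in HEK293T (transfected 48 h before treatment), exposed 8 h. Readout: N/C fluorescence ratio at 488 nm from imaging, Draq5 for segmentation, positive fit relative to DMSO.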

The target is the same in test [9]. As to the kind of experiment: OT_PPARg_PPARgSRC1_1440: Odyssey Thera (OT) 24-hour Protein-Complementation Assay for Peroxisome Proliferator-activated Receptor Gamma/ SRC-1 Co-activator (AID 2283388).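 Also: nuclear to cytoplasmic ratio of reconstituted Venus YFP fluorescence in fixed imaged cells.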 In short, it runs like this: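 Protein-fragment complementation between PPARg and coactivator SRC-1 was measured by fluorescence imaging in transiently transfected HEK293T cells after 24 h treatment. Signal was quantified as N/C ratio in the 488 nm channel, with DMSO as negative control.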

Test [10] has the same target. As to the kind of experiment: NVS_NR_hPPARg: NovaScreen (NVS) Nuclear Receptor Binding Assay for human Peroxisome Proliferator-activated Receptor gamma (PPARg) (AID 2283370). In short, it runs like this:
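Chemicals were tested first in duplicate at 25 uM, then in concentration series if active. Binding to cell-free PPARg protein was measured by fluorescence polarization after 2 h, with loss of signal scored against DMSO.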

In test [11] the target is Estrogen receptor beta (Homo sapiens) (UniProt Q92731). As to the kind of experiment: OT_ER_ERbERb_1440: Odyssey Thera (OT) 24-hour HEK293T Protein-Complementation Assay for Estrogen Receptor-beta/-beta Homodimer (AID 2283380).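 Also: fluorescence gain from ER beta LBD homodimer complementation read by laser scanning cytometry; scored as signal increase over DMSO baseline for both agonists and antagonists.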 In short, it runs like this: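 Fluorescence increase, nuclear for agonists or whole-cell for antagonists, relative to DMSO vehicle, quantified by laser scanning cytometer after fixation and Draq5 staining. Readout from 24 h treatment of HEK293T cells carrying complementation-paired ER beta LBD (aa 310-547).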
Chain of Estrogen receptor beta (Homo sapiens) (Q92731 whole entry, looked up, the tested form may be a part): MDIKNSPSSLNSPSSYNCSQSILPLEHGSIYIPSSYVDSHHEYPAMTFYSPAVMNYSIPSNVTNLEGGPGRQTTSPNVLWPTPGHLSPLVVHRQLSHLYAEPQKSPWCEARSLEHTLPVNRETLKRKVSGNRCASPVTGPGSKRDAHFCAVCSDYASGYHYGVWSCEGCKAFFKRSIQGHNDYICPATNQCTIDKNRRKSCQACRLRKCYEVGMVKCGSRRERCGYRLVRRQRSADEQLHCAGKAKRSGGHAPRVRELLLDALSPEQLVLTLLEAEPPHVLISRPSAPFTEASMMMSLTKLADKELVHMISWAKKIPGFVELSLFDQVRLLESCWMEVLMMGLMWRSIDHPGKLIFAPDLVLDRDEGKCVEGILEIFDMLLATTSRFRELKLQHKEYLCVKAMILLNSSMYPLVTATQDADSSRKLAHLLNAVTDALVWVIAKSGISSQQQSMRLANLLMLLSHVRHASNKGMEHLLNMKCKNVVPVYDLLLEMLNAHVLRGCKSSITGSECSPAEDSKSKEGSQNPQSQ

For test [12], the target named is Bile acid receptor (Homo sapiens) (UniProt Q96RI1). Put plainly: OT_FXR_FXRSRC1_0480: Odyssey Thera (OT) 8-hour HEK293T Protein-Complementation Assay for Farnesoid X receptor/SRC-1 Co-activator (AID 2283383). In short, it runs like this:
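Co-activator recruitment to FXR was measured in living HEK293T cells, where interaction of the two fused partners restored an active fluorescent reporter. Signal gain after 8 h treatment was referenced to DMSO.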

Test [13] addresses Estrogen receptor (Homo sapiens) (UniProt P03372). As to the kind of experiment: OT_ERa_GFPERaERE_0480: Odyssey Thera (OT) 8-hour HeLa Transcription Induction Assay for Estrogen Receptor (AID 2283381; active = hit-call score of the fitted dose curve at least 0.9, where 1 is the maximum; inactive = score below 0.9). A digest of the protocol:
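Cells (HeLa) receive compound; after 8 h, reporter fluorescence is imaged and quantified by high-content analysis. Gain-of-signal relative to DMSO gives the endpoint.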

For test [14] the target is unchanged. As to the kind of experiment: OT_ERa_GFPERaERE_0120: Odyssey Thera (OT) 2-hour HeLa Transcription Induction Assay for Estrogen Receptor (AID 2283382). In short, it runs like this: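 Measures ESR1 pathway reporter gain-of-signal in HeLa cells after a 2-hour treatment, detected as fluorescent protein induction by microscopy, DMSO as baseline.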
For test [15], the target named is mouse Estrogen Receptor alpha (Era), Esr1 (gene 13982) (UniProt P19785). As to the kind of experiment: NVS_NR_mERa: NovaScreen (NVS) Nuclear Receptor Binding Assay for mouse Estrogen Receptor alpha (Era) (AID 2283378).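 Also: hit means loss of bound radioligand signal relative to DMSO.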 A digest of the protocol:
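Extracted mouse Era incubated with tritiated or iodinated radioligand plus test chemical, 18 h. Bound fraction separated on filters, counted by scintillation. DMSO = negative control/baseline; duplicate single-point at 25 uM, then concentration-response follow-up.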

Test [16] addresses Agonist Androgen Response Element (ARE), AR (gene 367) (UniProt P10275). Put plainly: OT_AR_ARELUC_AG_1440: Odyssey Thera (OT) 24-hour CHO-K1 Luciferase Assay for Agonist Androgen Response Element (ARE) (AID 2283379). In short, it runs like this:
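Agonist mode, 24 h exposure in CHO-K1 ARE-luciferase cells; values reflect luminescence induction over vehicle.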

The target in test [17] is rat Androgen Receptor (AR), Ar (gene 24208) (UniProt P15207). As to the kind of experiment: NVS_NR_rAR: NovaScreen (NVS) Nuclear Receptor Binding Assay for rat Androgen Receptor (AR) (AID 2283366). A digest of the protocol: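 Cell-free radioligand binding on extracts of prostate from testosterone-pretreated rats, read by filter-based scintillation counting 18 h after dosing. Loss of bound signal fitted positively versus DMSO; primary screen in duplicate at 25 uM, actives followed up in concentration series.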

Results filed as inconclusive are left out. Calls of active or inactive are those of the source. The calls were made as follows, unless noted: active = hit-call score of the fitted dose curve at least 0.9, where 1 is the maximum; inconclusive = response in the unintended direction; inactive = score below 0.9.

As a reminder, the AC50 is the concentration at which the activity in the assay is half-maximal.

Chain of Peroxisome proliferator-activated receptor gamma (Homo sapiens) (P37231 whole entry, looked up, the tested form may be a part): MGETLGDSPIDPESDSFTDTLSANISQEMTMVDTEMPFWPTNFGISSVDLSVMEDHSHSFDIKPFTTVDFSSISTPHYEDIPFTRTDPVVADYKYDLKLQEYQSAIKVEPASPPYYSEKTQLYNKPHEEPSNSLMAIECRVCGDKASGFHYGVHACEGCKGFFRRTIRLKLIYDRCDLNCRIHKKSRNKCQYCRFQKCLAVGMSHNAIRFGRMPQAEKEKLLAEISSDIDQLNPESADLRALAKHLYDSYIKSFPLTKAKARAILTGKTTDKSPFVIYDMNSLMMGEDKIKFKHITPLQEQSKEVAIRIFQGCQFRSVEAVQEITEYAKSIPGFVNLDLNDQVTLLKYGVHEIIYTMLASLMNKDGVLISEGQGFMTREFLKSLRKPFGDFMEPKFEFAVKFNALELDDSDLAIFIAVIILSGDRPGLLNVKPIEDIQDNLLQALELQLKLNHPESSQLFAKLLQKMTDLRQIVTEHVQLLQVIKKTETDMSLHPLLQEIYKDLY
Chain of Estrogen receptor (Homo sapiens) (P03372 whole entry, looked up): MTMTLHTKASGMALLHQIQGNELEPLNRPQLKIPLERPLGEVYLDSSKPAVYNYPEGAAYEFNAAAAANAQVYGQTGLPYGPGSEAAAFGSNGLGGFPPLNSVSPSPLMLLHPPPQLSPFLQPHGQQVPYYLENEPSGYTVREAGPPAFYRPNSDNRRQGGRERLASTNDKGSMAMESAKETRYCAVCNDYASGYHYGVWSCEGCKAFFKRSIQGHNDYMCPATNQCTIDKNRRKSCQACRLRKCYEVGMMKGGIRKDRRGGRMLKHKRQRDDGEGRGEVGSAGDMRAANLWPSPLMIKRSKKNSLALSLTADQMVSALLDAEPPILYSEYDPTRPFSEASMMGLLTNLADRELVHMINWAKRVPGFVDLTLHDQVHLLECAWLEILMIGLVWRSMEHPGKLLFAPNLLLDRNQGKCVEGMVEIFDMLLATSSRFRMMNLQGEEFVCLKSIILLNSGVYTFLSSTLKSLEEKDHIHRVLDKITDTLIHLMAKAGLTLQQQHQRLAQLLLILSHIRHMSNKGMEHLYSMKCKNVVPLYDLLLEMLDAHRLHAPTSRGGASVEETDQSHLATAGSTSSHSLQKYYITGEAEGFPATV
Chain of guinea pig Sigma Receptor, Non-selective Binding, SIGMAR1 (gene 100135589) (Q60492 whole entry, looked up): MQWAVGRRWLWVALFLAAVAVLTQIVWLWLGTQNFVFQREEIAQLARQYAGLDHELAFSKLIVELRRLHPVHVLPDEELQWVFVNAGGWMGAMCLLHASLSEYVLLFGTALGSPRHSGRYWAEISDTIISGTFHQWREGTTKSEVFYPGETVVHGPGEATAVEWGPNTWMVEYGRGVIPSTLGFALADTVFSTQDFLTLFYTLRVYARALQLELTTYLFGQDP
Chain of Bile acid receptor (Homo sapiens) (Q96RI1 whole entry, looked up, the tested form may be a part): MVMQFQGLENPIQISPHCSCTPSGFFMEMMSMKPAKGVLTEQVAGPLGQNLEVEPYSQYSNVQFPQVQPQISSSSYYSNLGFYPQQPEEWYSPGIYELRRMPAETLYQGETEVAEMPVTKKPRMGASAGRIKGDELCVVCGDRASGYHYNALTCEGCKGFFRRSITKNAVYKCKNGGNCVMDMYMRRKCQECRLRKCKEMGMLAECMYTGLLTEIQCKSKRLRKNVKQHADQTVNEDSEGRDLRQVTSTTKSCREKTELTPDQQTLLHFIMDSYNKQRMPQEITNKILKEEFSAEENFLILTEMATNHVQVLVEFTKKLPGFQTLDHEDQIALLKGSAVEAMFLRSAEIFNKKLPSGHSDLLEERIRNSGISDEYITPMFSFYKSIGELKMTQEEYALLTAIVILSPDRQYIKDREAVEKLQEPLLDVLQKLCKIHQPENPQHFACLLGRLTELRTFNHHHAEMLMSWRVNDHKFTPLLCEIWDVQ
Chain of Agonist Androgen Response Element (ARE), AR (gene 367) (P10275 whole entry, looked up): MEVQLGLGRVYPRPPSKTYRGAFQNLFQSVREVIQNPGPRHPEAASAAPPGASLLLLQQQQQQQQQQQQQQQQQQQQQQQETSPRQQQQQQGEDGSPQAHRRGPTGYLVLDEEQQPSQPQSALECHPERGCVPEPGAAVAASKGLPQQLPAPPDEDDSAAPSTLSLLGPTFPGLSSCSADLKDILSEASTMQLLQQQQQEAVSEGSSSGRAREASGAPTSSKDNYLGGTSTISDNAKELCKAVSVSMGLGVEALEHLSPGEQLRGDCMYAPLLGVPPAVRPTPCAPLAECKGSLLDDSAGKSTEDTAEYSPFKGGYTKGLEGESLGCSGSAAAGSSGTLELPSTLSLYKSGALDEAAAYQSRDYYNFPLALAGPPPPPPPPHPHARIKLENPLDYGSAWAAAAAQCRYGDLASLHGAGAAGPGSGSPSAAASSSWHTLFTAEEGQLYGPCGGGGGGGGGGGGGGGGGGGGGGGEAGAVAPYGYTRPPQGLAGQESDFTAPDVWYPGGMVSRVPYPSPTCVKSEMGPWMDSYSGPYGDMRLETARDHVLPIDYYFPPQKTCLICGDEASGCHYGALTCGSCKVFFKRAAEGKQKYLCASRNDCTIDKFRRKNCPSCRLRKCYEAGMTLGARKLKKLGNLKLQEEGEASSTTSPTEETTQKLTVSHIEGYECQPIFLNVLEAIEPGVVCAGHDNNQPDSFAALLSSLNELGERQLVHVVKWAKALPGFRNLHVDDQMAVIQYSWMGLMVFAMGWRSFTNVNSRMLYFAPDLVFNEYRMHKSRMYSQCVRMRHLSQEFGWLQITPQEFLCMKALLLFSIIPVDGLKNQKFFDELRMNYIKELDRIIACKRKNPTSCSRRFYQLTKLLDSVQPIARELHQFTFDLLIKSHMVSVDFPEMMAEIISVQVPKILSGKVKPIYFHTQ

With `CN(c1nccc(=O)[nH]1)C1CCN(c2nc3ccccc3n2Cc2ccc(F)cc2)CC1`, the concentration at half-maximal activity (AC50) in test [1] was 0.976 µM (active); in [2], 1.76 µM (active); in test [3], 11.5 µM (active). In addition, in test [4], the molecule was called inactive.
`CCOC(=O)C1OC1c1ccccc1` (stereo not drawn): the molecule was classed as inactive in test [5], in test [6], in [7], in test [8] and in test [9].
For the molecule `ClC(c1ccccc1)(c1ccccc1)c1ccccc1`, the outcome in [2] and in test [3] was inactive.
Regarding `O=C1OC[C@H](Cc2cccc(O)c2)[C@H]1Cc1cccc(O)c1`, the half-maximal activity concentration (AC50) in test [2] is 0.771 µM (active); in [3], 0.0517 µM (active). In addition, the molecule was classed as inactive in [6], in test [8] and in test [9].
For the molecule `CCCC(=O)OC(C)(C)Cc1ccccc1`, in [10], the half-maximal activity concentration (AC50) is 13.4 µM (active). Moreover, the call in [11], in [8] and in [9] was inactive.
Regarding `O=CCc1ccccc1`, the call in [10], in [7], in test [8] and in test [9] was inactive. The AC50 in test [12] was 30.1 µM (active); in test [6] it was 19.1 µM (active).
Regarding `CCOCCOCCOCC`, in [1], the AC50 was 4.87 µM (active).
In the case of `CCN(CCC#N)c1ccc(N=Nc2ccc([N+](=O)[O-])cc2)cc1`, the molecule was called inactive in test [2] and in test [4].
Turning to `CC(C)NCC(O)COc1ccc(CC(N)=O)cc1` (stereo not drawn), the outcome in test [10], in test [13], in test [14], in test [6], in test [7] and in test [8] was inactive. The molecule was called inactive in [9].
In the case of `CCCCCCCCCCCC(=O)OCC(O)CO` (stereo not drawn), the call in [10], in test [11], in [13], in [14], in test [6] and in test [8] was inactive. In addition, the molecule was called inactive in test [9]. The AC50 in [15] was 6.68 µM (active).
For `C1=CC2C3C=CC(C3)C2C1` (stereo not drawn), the concentration at half-maximal activity (AC50) was 13 µM (active) in [1] and 2.39 µM (active) in test [10]. Also, the result in test [11], in test [12], in [6], in test [7] and in test [9] was inactive.
Take `CCc1cc(Cc2cc(CC)cc(C(C)(C)C)c2O)c(O)c(C(C)(C)C)c1`: the molecule was classed as inactive in test [10], in [16], in [11], in [8] and in [9].
On to `CC(C)(C)CC(C)(C)c1ccc(OCCOCC[N+](C)(C)Cc2ccccc2)cc1`, for which the AC50 in test [2] was 1.75 µM (active).
For `CS(=O)(=O)OCCCCOS(C)(=O)=O`, the AC50 in [3] is 25 µM (active). Further, the molecule was called inactive in [4], in [13], in test [14], in [6], in test [7] and in test [8]. For the same molecule, the molecule was classed as inactive in test [9].
On to `CCCCCCC(C)(C)S`, for which the outcome in test [10], in test [11], in test [6], in test [8] and in test [9] was inactive.
For `C=C(C)[C@H]1CC=C(C)C(=O)C1`, the result in [17] was inactive.
For `CC(=O)O[C@H]1C[C@@H]2CC[C@@]1(C)C2(C)C`, the molecule was classed as inactive in test [10], in test [11], in test [12], in test [6], in test [8] and in test [9]. For the same molecule, the AC50 in test [16] is 31.8 µM (active).
